The text below walks through data of PubChem BioAssay AID624296 (National Center for Advancing Translational Sciences (NCATS), 2012).

Out of some 350,000 compounds screened, about 9,900 (2.8%) were called active. Not shown: some 15% with an inconclusive outcome. Calls come from the whole dose curve; as a rule, active = well fitted activation curve with a large enough effect; inconclusive = small, poorly fitted or top-dose-only effect; inactive = no such curve, though single readings can be large or run the other way. Shown is part of a subset that was picked to be rich in actives. Entries that show only a call come without a potency.
Potency is the fitted concentration of half-maximal effect.

The nature of this assay: A quantitative high throughput screen for small molecules that induce DNA re-replication in MCF 10a normal breast cells. Note: nearly all actives have a fitted effect of over 50% in size. Conditions: MCF 10A DNA re-replication, Hoechst nuclear intensity, 48 h; series mostly up to 46.1 µM.
Take `CCOc1ccc(N2C(=O)CC(N(O)c3ccccc3)C2=O)cc1` (configuration not stated): the Potency result was “inactive”.
Consider `O=C(CCNS(=O)(=O)c1ccccc1)NCCCc1ccccc1`, for which the Potency result was “inactive”.
Regarding `C=CCSC1=C(C#N)C(c2cc(Br)c(O)c(OC)c2)CC(=O)N1` (configuration not stated), the Potency result was “inactive”.
With `COc1cccc(NC(=O)[C@H](Cc2c[nH]c3ccccc23)NC(=O)[C@@H]2Cc3ccccc3CN2)c1`, the Potency is 18.4 µM (active).
Under `COc1ccc(OC)c(-c2csc(NC(=O)COC(=O)C3CC3)n2)c1` stands “inactive”; under `COc1cccc(NC(=O)CN(C)C(=O)CSC(=S)N2CCCC2)c1`, “inactive”.
As for `CCCCCCSc1ccc([C@@H]2[C@H]3C(=O)N(CC)C(=O)[C@H]3[C@]3(C(=O)OC)CCCCN23)cc1`, the Potency result was “inactive”.
As to `O=C1[C@@H](c2ccccc2)[C@@H](c2ccccc2)N1c1cccnc1`, the Potency result was “inactive”.
As for `O=C(CNCCC1=CCCCC1)Nc1ccccc1N1CCCCCC1`, the Potency is 20.6 µM (active).
In the case of `Cc1cccc(N(CC(=O)N=Nc2c(O)[nH]c3ccccc23)S(C)(=O)=O)c1C`, the Potency entry was “inactive”.
Regarding `Cc1cc(N2CCCC2)ccc1NC(=O)COc1ccc(Cl)cc1`, the Potency entry is “inactive”.
For `C[C@]12CCC(=O)C=C1C=CC1C2CC[C@@]2(C)C1CC[C@@]21CCC(=O)O1` (some centres not stated), the Potency result is “inactive”.
`Cc1ccnc(SCC(=O)Nc2cccc(S(=O)(=O)N3CCOCC3)c2)n1`: the Potency entry was “inactive”.
Regarding `COc1ccc(NS(=O)(=O)c2cc(NC(=O)COc3ccccc3F)ccc2OC)cc1`, the Potency entry was “inactive”.
For the molecule `O=C(Nc1sc2c(c1C(=O)O)CCC2)c1ccccc1F`, the Potency entry is “inactive”.
`COC(=O)c1ccc(CSc2nnc(N)s2)o1`: the Potency result is “inactive”.
As for `O=C(CSc1nnc(Nc2ccccc2F)s1)NC1CCCC1`, the Potency entry is “inactive”.
On to `O=c1c2ccccc2ccc2ccc(P(=O)(O)O)cc12`, for which the Potency entry is “inactive”.
For the molecule `COC1=CC(=O)OC(C)(c2ccccc2)C1` (configuration not stated), the Potency entry was “inactive”.
For the molecule `O=C(NNC(=O)c1ccc(-n2cncn2)c([N+](=O)[O-])c1)c1ccccc1`, the Potency entry is “inactive”.
For `CCOc1ccc(NC(=O)CN(C)C(=O)c2cccc(S(=O)(=O)N3CCCC3)c2)cc1OCC`, the Potency entry is “inactive”.
Regarding `COc1ccc(-n2nc3c(N4CCC(C(=O)NCc5ccccc5)CC4)nnc(C)c3c2C)cc1`, the Potency result is “inactive”.
For `COc1ccc2oc(C(=O)NCc3ccco3)c(C)c2c1`, the Potency result was “inactive”.
For the molecule `COc1ccccc1C(=O)NCC(=O)NCCSc1ccc(Br)cc1`, the Potency result was “inactive”.
On to `O=C(O)c1ccc(S(=O)(=O)c2ccccc2)s1`, for which the Potency result is “inactive”.
For `O=C(O)CCC(=O)N(Cc1cccs1)Cc1cccs1`, the Potency result was “inactive”.
On to `CC(=O)NC12CC3CC(C1)CC(C(=O)N1CCN(S(=O)(=O)c4cccs4)CC1)(C3)C2`, for which the Potency result was “inactive”.
The entry for `COc1cccc(CC(=O)Nc2nc(-c3ccc(OC)c(OC)c3)cs2)c1` is “inactive”.
For `Cc1cc(C(=O)OCC(=O)NCc2ccco2)c(C)n1-c1ccccc1`, the Potency was 6.31 µM (active).
For `CC(C)Cn1c(SCC(=O)Nc2ccc(Cl)cc2F)nc(O)cc1=O`, the Potency result is “inactive”.
As to `COC(=O)c1c(NC(=O)CSc2nncs2)sc2c1CCCCC2`, the Potency is 0.231 µM (active).
For the molecule `COc1cc(C(=O)CCc2ccc3c(c2)OCO3)cc(OC)c1OC`, the Potency entry is “inactive”.
For `Cc1[nH][nH]c(=O)c1C(c1ccc(-c2ccc(Cl)cc2)o1)c1c(C)[nH][nH]c1=O`, the Potency was 20.6 µM (active).
The entry for `COc1ccc(C(=O)Nc2ccc(N3CCC(C)CC3)cc2)cc1Br` is “inactive”; for `O=C(CN1C(=O)NC2(CCOc3ccccc32)C1=O)NCc1ccc(F)cc1` (configuration not stated) it is “inactive”; for `Nc1nonc1-n1nnc(C(=O)N/N=C/c2cc(Br)ccc2O)c1CSC1=NCCS1` it is 10.3 µM (active).
Take `COc1ccc(-c2n[nH]c(C)c2-c2ccccc2OC)c(O)c1`: the Potency result was “inactive”.
Consider `COc1ccc2cc(S(=O)(=O)Nc3ccccn3)ccc2c1`, for which the Potency entry was “inactive”.
The entry for `CCC(=O)Nc1ccc2nc(C)n(Cc3ccccc3Cl)c(=O)c2c1` is “inactive”; for `COC(=O)CSC1=C(C#N)C(c2ccccc2OC)C(C(=O)OC)C(=O)N1` (configuration not stated) it is “inactive”.
Under `O=C(NN=Cc1ccc(N2CCOCC2)cc1)c1cc2ccccc2cc1O` stands “inactive”.
On to `O=C(c1c(F)cccc1Cl)N1CCN(S(=O)(=O)c2ccc3c(c2)OCCCO3)CC1`, for which the Potency entry was “inactive”.
As to `CCCn1nc(NS(=O)(=O)c2ccc(F)cc2)c2cc3ccccc3nc21`, the Potency result is “inactive”.
As to `Cc1cccn2c(=O)c(/C=C(\C#N)C(N)=O)c(N3CCCCCC3)nc12`, the Potency result was “inactive”.
The figure for `O=S(=O)(Cc1ccc(Cl)cc1Cl)c1ccc(Cl)cc1` is 0.651 µM (active); for `O=C(O)CSCC(=O)Nc1cccc(C(F)(F)F)c1` it is “inactive”.
As for `CCCn1c(=NC(C)=O)c(C(=O)OCC)cc2c(=O)n3ccccc3nc21`, the Potency result was “inactive”.
For the molecule `COc1cccc(CC(=O)Nc2ccc(-c3csc(C)n3)cc2)c1`, the Potency is 9.2 µM (active).
As to `COc1ccc(C(=O)N2CCN(c3ncccn3)CC2)cc1S(=O)(=O)N1CCOCC1`, the Potency entry is “inactive”.
Take `Cc1cccc(N=C2NC(=O)/C(=C/c3cn(C)c4ccccc34)S2)c1`: the Potency is 10.3 µM (active).
As to `COc1ccc(OC(C)C(=O)NCCc2nc3ccccc3[nH]2)cc1` (configuration not stated), the Potency result is “inactive”.
For the molecule `COC(=O)c1sc(N2CCN(Cc3ccccc3)CC2)nc1N`, the Potency entry was “inactive”.
On to `COc1ccc(N(C(=O)c2snc(C(N)=O)c2N)C(C(=O)NC2CCCC2)c2ccco2)cc1OC` (configuration not stated), for which the Potency result is “inactive”.
`CN(C(=O)CSc1cccc[n+]1[O-])C1CCCCC1`: the Potency result is “inactive”.
The entry for `CC1(C)Cc2c(cnn2-c2cccc(F)c2)C(NC(=O)c2cc[n+]([O-])cc2)C1` (configuration not stated) is “inactive”; for `Cc1[nH][nH]c(=O)c1N=Nc1ccccc1` it is “inactive”; for `Cc1c(O)c(C)c2c(c1O)C(=O)C[C@@H](c1ccccc1)O2` it is “inactive”.
Under `Cc1ccc(-n2nc3ccc(NC(=O)/C=C/c4ccco4)cc3n2)cc1C` stands 8.2 µM (active); under `O=C1CC2(CCCC2)C(=O)N1CN1CCN(S(=O)(=O)c2ccc(F)cc2F)CC1`, “inactive”; under `O=C(OCCN1C(=O)c2ccccc2C1=O)[C@@H]1CC(O)CN1S(=O)(=O)c1ccccc1[N+](=O)[O-]` (some centres not stated), “inactive”.
As to `O=S(=O)(NCC1CCCO1)c1ccc2ccccc2c1` (configuration not stated), the Potency was 2.91 µM (active).
`O=C(Nc1ccccc1-c1ccccc1)c1ccccc1[N+](=O)[O-]`: the Potency result was “inactive”.
As to `CCN(C(=O)COC(=O)CCOc1cccc(C)c1)c1c(N)n(Cc2ccccc2)c(=O)[nH]c1=O`, the Potency result is “inactive”.
As to `Cc1ccc(NCc2n[nH]c(=S)n2-c2ccccc2)cc1Cl`, the Potency result is “inactive”.
Under `CC(=O)Oc1ccc(N(C(C)=O)S(=O)(=O)c2ccc3ccccc3c2)cc1Br` stands 13 µM (active).
The entry for `O=C(NCCN1CCOCC1)c1ccc2c(c1)N(Cc1ccc(Cl)cc1)CCS2` is “inactive”; for `COc1cc2c(cc1OC)C(c1ccc(C)o1)CC(=O)N2` (configuration not stated) it is “inactive”.
Regarding `NS(=O)(=O)c1ccc(CNC(=O)c2cccc(S(=O)(=O)N3CCc4ccccc43)c2)cc1`, the Potency entry is “inactive”.
Consider `C=C1CCC(N(O)c2cc(C)on2)C(=C)CCC2C1CC2(C)C` (configuration not stated), for which the Potency entry is “inactive”.
Consider `CCN(c1ccccc1)S(=O)(=O)c1ccc(OCC(=O)N2CCCC2)cc1`, for which the Potency entry was “inactive”.
Consider `O=C1CCC/C=C/C[C@@H](CC(=O)N(CCO)Cc2ccccc2)C(=O)NC[C@H](c2ccccc2)O1`, for which the Potency result was “inactive”.
Take `CC(=O)Nc1ccc(NC(=O)CN2CCCC(C)C2)c(Cl)c1` (configuration not stated): the Potency result is “inactive”.
In the case of `COc1ccc(S(=O)(=O)N2CCOC2CNC(=O)C(=O)NCc2ccncc2)cc1OC` (configuration not stated), the Potency result is “inactive”.
For the molecule `O=C(CN1C(=O)C2C3CCC(C3)C2C1=O)Oc1ccc2ccccc2c1` (configuration not stated), the Potency result is “inactive”.
For the molecule `CCOc1ccc2nc(N3CCCN(C(=O)Nc4ccccc4C)CC3)c(C#N)cc2c1`, the Potency was 16.4 µM (active).
Regarding `CC1CN(Cc2ccco2)C(=S)N(c2ccccc2)C1=O` (configuration not stated), the Potency entry was “inactive”.
In the case of `O=C(NC1CCCCC1)c1ccc2c(=O)n(CC3CCCO3)c(=O)[nH]c2c1` (configuration not stated), the Potency entry is “inactive”.
With `Cc1ccc(OCC(=O)Nc2ccc(NC(=O)c3cccs3)cc2)c(C)c1`, the Potency was 20.6 µM (active).
Turning to `CC(=O)Nc1ccc(-c2cn3cccnc3n2)cc1`, the Potency entry was “inactive”.
On to `CCCCSc1nc2ccccc2[nH]1`, for which the Potency result was “inactive”.
Under `O=C(O)c1ccc(Cn2c(=S)[nH]c3cc(Cl)ccc3c2=O)cc1` stands “inactive”; under `CC(=O)c1sc(N/N=C/c2ccc(C(C)C)cc2)nc1C`, 13 µM (active).
Under `CCC(=O)Nc1ccc(S(=O)(=O)NCC2CCCO2)cc1` (configuration not stated) stands “inactive”.
On to `Cc1oc2c(F)c(F)c(F)c(F)c2c1S(=O)(=O)Nc1cccc(C(F)(F)F)c1`, for which the Potency is 16.4 µM (active).
As for `CCCc1nc(SCC(=O)N2CCCC2)c2c(=O)n(C)c(=O)n(C)c2n1`, the Potency entry was “inactive”.
`CC(NC(=O)c1ccc(S(=O)(=O)Nc2ccccc2)cc1)c1ccc(S(N)(=O)=O)cc1` (configuration not stated): the Potency entry was “inactive”.
Consider `CC(=O)Nc1ccc(NC(=O)C(C)OC(=O)c2ccccc2C(=O)c2ccc(Cl)c([N+](=O)[O-])c2)cc1` (configuration not stated), for which the Potency is 16.4 µM (active).
Under `N#Cc1cccc(NC(=O)C2CCCN(C(=O)c3ccc(Cl)cc3)C2)c1` (configuration not stated) stands “inactive”; under `O=C(NCC1CCCO1)c1ccc(S(=O)(=O)Nc2ccc(F)cc2)cc1` (configuration not stated), “inactive”; under `C=CC1=C(C(=O)O)N2C(=O)[C@@H](NC(=O)/C(=N\OCC(=O)O)c3csc(N)n3)[C@H]2SC1`, “inactive”.
On to `CCN(C[C@H]1N[C@@](CC)(C(=O)OC)[C@H]2C(=O)N(Cc3ccccc3)C(=O)[C@@H]12)S(=O)(=O)c1ccc(C(F)(F)F)cc1`, for which the Potency result is “inactive”.
Under `CC(C)(C)OC(=O)C[C@@H]1C/C=C\C[C@@H](CC(=O)N(CCO)Cc2ccccc2)C(=O)N[C@H](Cc2ccccc2)COC1=O` stands 20.6 µM (active); under `N#CCC(=O)Nc1ccc(C(=O)OCC(=O)Nc2sc3c(c2C#N)CCCC3)cc1`, “inactive”; under `COc1ccc(-c2sc3ccc(OC)cc3c2C#Cc2ccccn2)cc1`, 18.4 µM (active).
The entry for `Cc1cccc(NC(=O)CSc2nc3[nH]ncc3c(=O)[nH]2)c1` is “inactive”; for `COc1cccc(NC(=O)COC(=O)c2ccc3ccccc3n2)c1` it is “inactive”.
For the molecule `Cc1ccc(CC(=O)Nc2ccc(S(=O)(=O)N3CCOCC3)cc2)cc1C`, the Potency result is “inactive”.
Turning to `COc1cc(/C=N/NC(=O)Nc2ccccc2)ccc1OCCOc1ccccc1C`, the Potency was 1.16 µM (active).
For the molecule `O=C(NCc1ccccc1)c1ccc(S(=O)(=O)Nc2cccc(C(F)(F)F)c2)cc1`, the Potency result is “inactive”.
Consider `CCOc1cc(-c2cc(-c3ccc(OC)cc3)nc(N)c2C#N)ccc1O`, for which the Potency entry is “inactive”.
As to `Cc1cc(NCc2ccco2)n2c(nc3ccccc32)c1C#N`, the Potency is 16.4 µM (active).
`CCOCc1c(C(=O)N2CCN(Cc3ccc(Br)s3)CC2)oc2ccccc12`: the Potency result is “inactive”.
